Source: PubChem (several laboratories)
Rv3671c inh – Rv3671c (M. tuberculosis) protease inhibition; inhibition, % at 5.96 µM; hit rate 0.048% among 320,000; in the data active = inhibition above about 38%;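 also: extracellular domain of Rv3671c used as enzyme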
FBA Mtb inh – Mtb fructose-bisphosphate aldolase inhibition; inhibition, % at 1 µM; P9WQA3; hit rate 2.3% among 360,000; purified M. tuberculosis FBA, fluorescence read-out; in the data active = inhibition above about 27%
RecA splice inh – inhibitors of M. tuberculosis RecA intein splicing | P9WHJ3 | cell-free RecA intein splicing, fluorescence | inhibition, % (concentration not given with the values) | hit rate 0.75% among 290,000 | AID 2221; in the data active = inhibition above about 30%; inconclusive = no clear call, values can overlap the other calls
GDH-TPI counter – counter-screen for M. tuberculosis FBA inhibitors: GDH-TPI coupled enzymes. GDH-TPI coupled enzyme counterscreen, NADH absorbance. inhibition, % at 4.8 µM. hit rate 1.2% among 360,000; in the data active = inhibition above about 30%
Mtb bLac sens – beta-lactam sensitization of Mtb H37Rv. hit rate 0.27% among 330,000. inhibition, % at 25 µM. AID 434955. M. tuberculosis H37Rv growth with meropenem, percent inhibition; call rule not given here;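 also: growth measured after seven days incubation then overnight dye step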
UGM FP inh – Mtb UDP-galactopyranose mutase inhibition. P9WIQ1. inhibition, % at 10 µM. purified UGM, fluorescence polarization probe displacement. hit rate 0.06% among 320,000; in the data active = inhibition above about 10%, passing the limit was not always enough; inconclusive = no clear call, values can overlap the other calls
Target sequence (P9WIQ1 whole entry, looked up): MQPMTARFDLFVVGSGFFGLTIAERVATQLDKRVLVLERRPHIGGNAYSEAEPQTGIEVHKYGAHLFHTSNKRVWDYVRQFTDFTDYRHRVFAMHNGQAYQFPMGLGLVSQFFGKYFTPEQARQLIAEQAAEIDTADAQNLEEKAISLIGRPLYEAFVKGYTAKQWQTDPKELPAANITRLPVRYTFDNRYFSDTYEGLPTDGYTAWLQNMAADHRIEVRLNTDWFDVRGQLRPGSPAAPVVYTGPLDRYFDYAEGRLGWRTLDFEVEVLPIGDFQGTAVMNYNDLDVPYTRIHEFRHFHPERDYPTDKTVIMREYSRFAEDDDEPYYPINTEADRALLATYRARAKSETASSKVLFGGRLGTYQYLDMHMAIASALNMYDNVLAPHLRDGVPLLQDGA
A number is an active result; - = inactive; ? = inconclusive; . = no result shown; + = active, no number. The list is not random: actives were taken first. Their share in the collection is about 4%.

SMILES	Rv3671c inh	FBA Mtb inh	RecA splice inh	GDH-TPI counter	Mtb bLac sens	UGM FP inh
COc1ccc(-c2oc3ccccc3c(=O)c2OC(C)=O)cc1	-	+	-	46	-	-
O=C(N/N=C/c1sc(N2CCOCC2)nc1-c1ccccc1)c1ccccc1O	-	-	-	-	-	-
O=C(O)c1ccc(-n2c(=O)c3ccccc3c3ccccc3c2=O)cc1	-	-	32	-	-	-
C=CCOc1cccc(/C=N/NC(=O)C(=O)NCc2ccco2)c1	-	-	-	-	-	-
CCOC(=O)c1ccc(/C=N/O)[n+](Cc2ccccc2)c1	-	-	-	-	-	-
Cc1nc(N)sc1C(=O)N/N=C/c1ccco1	-	-	-	38	-	-
O=C(c1ccco1)N1CCN(C(=O)c2cc3c(s2)-c2ccccc2OC3)CC1	-	113	-	-	-	-
COCCn1c(N)c(C#N)c2nc3ccccc3nc21	-	115	-	-	-	-
O=C(COc1ccc2ccc(=O)oc2c1)NC1CCS(=O)(=O)C1 (stereo not drawn)	-	-	.	-	-	-
N#C/C(=C\c1ccc[nH]1)C(=O)NC1CC1	-	-	-	31.9	-	-
CCOC(=O)c1[nH]c2cc3c(cc2c1NC(=O)CN1CCN(CCO)CC1)OCO3	-	130	-	46	-	-
COc1ccc(OC)c(C2C(C(=O)c3cc4ccccc4o3)=C(O)C(=O)N2c2cc(C)on2)c1 (stereo not drawn)	-	-	-	-	-	-
c1ccc2c(CN3CCSCC3)cccc2c1	-	-	-	-	-	-
Cc1ccc(-c2cc(-c3ccc(F)cc3)nc(N)c2C#N)o1	-	154.6	-	-	-	-
O=C1NCN(c2ccccc2)C12CCN(CCCC(c1ccc(F)cc1)c1ccc(F)cc1)CC2	-	-	38.2	-	-	-
CCOc1cc(S(=O)(=O)NCCc2cccc(C)c2)c(OCC)cc1-n1cnnn1	-	40	.	-	-	-
CN1CCN(NC(=O)NC2CCCCC2)CC1	-	-	-	-	-	-
O=C(N/N=C/c1sc(=O)[nH]c1-[n+]1ccccc1)c1ccccc1[O-]	-	-	-	55	-	-
COc1cc(OC)cc(C(=O)NC(C(=O)N2CCc3ccccc3C2)C(C)C)c1 (stereo not drawn)	-	-	-	-	-	-
CCN(CC)CCn1cnc2c([nH]c3cccc(OC)c32)c1=O	-	103	-	-	-	-
COCCOC(=O)C1=C(C)NC(=O)NC1c1c(Cl)nc2ccccn2c1=O (stereo not drawn)	-	-	-	31.1	-	-
CCOc1ncccc1C(=O)OCCCC(=O)c1ccc(Br)cc1	-	-	.	-	-	-
CN(C)CCCNS(=O)(=O)c1ccc(N2CCC(c3ccc(Cl)cc3)=N2)cc1	-	.	-	.	-	-
CC(Sc1ccc(Cl)cc1)C(=O)NNC(=O)c1ccco1 (stereo not drawn)	-	-	.	-	-	-
COc1ccccc1N1CCN(C2CCCN(C(=O)CCC(=O)N(C)C)C2)CC1 (stereo not drawn)	-	-	-	-	-	10
SMILES	Rv3671c inh	FBA Mtb inh	RecA splice inh	GDH-TPI counter	Mtb bLac sens	UGM FP inh
CCOc1ccc(S(=O)(=O)N2CCN(C(=O)CN3C(=O)NC(C)(C)C3=O)CC2)cc1	-	-	.	-	-	-
N#Cc1c(-c2ccncc2)cc(-c2ccc(F)cc2)nc1N	-	125.4	-	-	?	-
CCCCC(=O)Nc1ccc(C(=O)NNC(=S)NC(=O)c2ccco2)cc1	-	-	-	43.9	-	-
CC(=O)Nc1c(C(=O)O)ccc(C)c1OCc1ccccc1	.	-	.	-	.	.
CNc1cncc(-c2ccc(F)c(F)c2)n1	.	167.5	.	-	.	.
COc1ccc(C(=O)NNC2=NS(=O)(=O)c3ccccc32)cc1OC	-	-	-	-	-	-
O=C(O)c1ccc(-c2nc(-c3ccccc3)c(-c3ccccc3)[nH]2)cc1	-	+	-	-	-	-
CS(=O)(=O)c1cnc(-c2ccccc2)nc1Sc1ccc(F)cc1	-	-	-	-	-	-
N#Cc1nc(-c2ccco2)oc1N1CCCC1	-	189	-	-	-	-
COc1cc(CC(=O)N2C[C@H]3C[C@@H](C2)c2cccc(=O)n2C3)cc(OC)c1OC	-	-	.	-	-	-
Cc1c(C)c(C)c2[nH]c(-c3ccc4c(c3)OCO4)nc2c1C	-	173.2	-	-	-	-
COc1cccc(CNC(=O)Cn2ccc3cc(S(=O)(=O)N4CCCCCC4)ccc32)c1OC	-	-	-	-	-	-
COc1ccc(CN2C(=O)c3cccnc3C2O)cc1 (stereo not drawn)	-	-	-	-	-	-
Cc1ccc(/C(O)=C2/C(=O)C(=O)N(CCN3CCOCC3)C2c2cccnc2)cc1 (stereo not drawn)	-	-	-	33.0	-	-
CCC(NC(=O)Cc1c(C)c2ccc(OC)c(C)c2oc1=O)C(=O)NC(Cc1ccc(Cl)cc1)C(=O)O (stereo not drawn)	-	143.1	-	-	-	-
O=[N+]([O-])c1c(Nc2cccc(O)c2)cc(Cl)c2nonc12	-	-	-	-	-	-
Nc1nc(OCc2ccccc2)c2[nH]cnc2n1	-	-	-	-	-	-
CC(=O)c1c(N2CCOCC2)nc(=S)n(-c2ccc([N+](=O)[O-])cc2)c1C	-	-	-	-	-	-
COc1ccc(S(=O)(=O)Cc2ccc(C(=O)NC3CCCCC3)o2)cc1	-	-	-	-	-	-
O=C(/C=C/C=C/c1ccccc1)CC1(O)C(=O)N(CCc2ccccc2)c2ccccc21 (stereo not drawn)	-	-	-	-	-	-
Cc1c(CC(=O)N2CCC(C(=O)O)CC2)c(=O)oc2cc3c(cc12)CCC1(CCCCC1)O3	-	+	-	41	-	-
Nc1nc(NCCN2CCOCC2)nc(NCc2ccccc2)c1[N+](=O)[O-]	-	-	-	48	-	-
Oc1[nH]c2ccccc2c1C=Nc1ccccc1	-	-	-	34	-	-
NC(=O)c1ncn([C@@H]2O[C@H](CNCc3cccn3-c3ccncc3)[C@@H](O)[C@H]2O)n1	.	-	.	-	.	.
CN(C(=O)NC1CCCCC1)[C@H]1C[C@H]2c3[nH]c4ccccc4c3CCN2C(=O)[C@H]1CO	.	152	.	-	.	.
SMILES	Rv3671c inh	FBA Mtb inh	RecA splice inh	GDH-TPI counter	Mtb bLac sens	UGM FP inh
COc1cc(/C=N/NC(=O)c2cc(-c3cccs3)nc3ccccc23)ccc1O	-	-	-	56	-	-
CCOP(=O)(OCC)c1nc(-c2cccc3ccccc23)oc1NCc1ccccc1	-	+	.	-	-	-
COc1ccc(OC)c(/C=C/C(=O)N(C)CC(=O)Nc2ccc(C)cc2)c1	-	-	-	-	-	-
Cc1ccc(S(=O)(=O)N2CCN(C(=O)C(C)Cn3cncn3)CC2)cc1 (stereo not drawn)	-	-	.	-	-	-
O=C(O)c1cc2c(s1)-c1ccccc1CC2	-	191	-	52	-	-
CCOc1ccc(NC(=O)Nc2c(C)n(C)n(-c3ccccc3)c2=O)cc1	-	-	-	-	-	-
O=C(NCC1CCCO1)c1coc2nc3ccccc3nc12 (stereo not drawn)	-	126.2	-	-	-	-
Cc1cc([N+](=O)[O-])c(C)cc1-c1ccc(/C=N/n2cnnc2)o1	.	-	-	-	-	-
CCCCC(=O)N1C(C)CCC1C (stereo not drawn)	.	-	.	-	.	.
C/C(CCC1CC(C)OC1=O)=N/Nc1nc(-c2ccccc2)cs1 (stereo not drawn)	-	-	-	-	-	-
CC1CCc2c(sc(NC(=O)CSc3ncn[nH]3)c2C#N)C1 (stereo not drawn)	-	-	-	-	-	-
COc1ccc(NC(=O)CSc2n[nH]c(CNc3cccc(C)c3)n2)cc1	-	-	-	-	-	-
COc1cc(/C=N/Nc2nc(=O)[nH]nc2C)cc([N+](=O)[O-])c1O	-	-	-	38	-	-
